Here are results for 50 compounds from PubChem BioAssay AID1423 (NMMLSC, 2008).

Among all 220,000 compounds or so, about 750 (0.34%) were called active. This is one part of a sample in which actives are shown more often than they occur. A number with no mark means an inactive call. No stated cut-off is given here; in the data, active means response below about 60% or above about 140%; inactive means in between.

The target in this assay is Guanine nucleotide-binding protein G(o) subunit alpha (Homo sapiens) (UniProt P09471). The assay can be described thus: RGS8-Galphao binding modulators, primary screen, biochemical, multiplexed bead flow cytometry (AID 1423).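 Further: Galphao activated as the GDP aluminium fluoride complex binding bead-coupled RGS8.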 As to conditions: at 10 µM, actives lie on both sides.
Chain of Guanine nucleotide-binding protein G(o) subunit alpha (Homo sapiens) (P09471 whole entry, looked up): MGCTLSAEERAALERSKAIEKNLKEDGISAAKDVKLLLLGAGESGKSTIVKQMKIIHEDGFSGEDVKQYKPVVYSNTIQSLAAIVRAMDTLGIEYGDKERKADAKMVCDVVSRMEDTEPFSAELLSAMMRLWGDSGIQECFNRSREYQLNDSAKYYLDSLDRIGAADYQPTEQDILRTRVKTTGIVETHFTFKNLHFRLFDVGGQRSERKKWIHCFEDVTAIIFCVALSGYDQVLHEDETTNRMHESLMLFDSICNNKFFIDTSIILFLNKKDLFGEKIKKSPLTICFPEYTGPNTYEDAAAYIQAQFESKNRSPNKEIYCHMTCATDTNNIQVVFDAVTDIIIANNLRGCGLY
Consider `CC1(C)C2CC=C(/C=N/NC(=O)c3ccc(Cl)cc3)C1C2` (stereo not given), for which the response (percent of control binding) was 105%.
The value for `CC(=O)c1cccc(-n2nnnc2SCC(=O)NNC(=O)C2CCCCC2)c1` was 91.2%; that for `O=[N+]([O-])c1ccccc1Nc1ccc(O)cc1` was 102%.
With `Cc1nc2cc(NC(=O)NC3CC3)ccc2n1C`, the response (percent of control binding) is 103%.
On to `Cc1cc2nc(C)n(CCCNC(=O)Nc3ccccc3)c2cc1C`, for which the response (percent of control binding) is 170% [activator] (active).
As to `CCn1c(CNS(=O)(=O)c2ccc(Cl)cc2)n[nH]c1=S`, the response (percent of control binding) was 100%.
In the case of `CCCCN1CCNC1=S`, the response (percent of control binding) was 99.3%.
The value for `CCOC(=O)CCNC(=O)N1CCCC(C(=O)c2ccccc2SC)C1` (stereo not given) was 90.6%; that for `CCSc1nc(C)c(CCOc2cccc(C)c2)c(=O)[nH]1` was 101%.
As for `COc1cccc2c(N/N=C/c3ccco3)cc(C)nc12`, the response (percent of control binding) was 96.9%.
Consider `CN1CCN(C2=NCCO2)CC1`, for which the response (percent of control binding) was 100%.
The value for `Cc1ccc(S(=O)(=O)N2CCN(C(=O)COC(=O)c3c(C)noc3C)CC2)c(C)c1` was 103%; that for `CC(NC(=O)C1CCC(CNc2c(N3CCOCC3)c(=O)c2=O)CC1)c1ccccc1` (stereo not given) was 99.7%.
Regarding `COc1ccc(CNCCCO)cc1OC`, the response (percent of control binding) is 108%.
The value for `Cc1ccc(S(=O)(=O)CC(=O)Nc2c(C)n(C)n(-c3ccccc3)c2=O)cc1` was 97.4%; that for `Cc1cc(NC(=O)COc2ccc(Cl)cc2Cl)n(CCC#N)n1` was 99.5%.
On to `Cc1ccc(Cn2c(SCC(=O)N/N=C/c3ccccc3OCC(=O)O)nc3ccccc32)cc1`, for which the response (percent of control binding) was 104%.
The value for `Clc1ccc(Nc2ncnc3c2nnn3Cc2ccccc2)cc1` was 99.3%; that for `O=C(Cc1ccccc1)NCC1OCCc2ccccc21` (stereo not given) was 100%.
On to `COc1ccc(C(=O)NNC(=O)c2cc(C)[nH]n2)cc1`, for which the response (percent of control binding) was 121%.
The value for `S=C1NC(c2ccccc2)=NCN1c1ccc(Br)cc1` was 106%; that for `O=C(Cn1nnc(N2CCCCC2)n1)c1ccc(Cl)c(Cl)c1` was 97.6%.
The value for `CC(NC(=O)CCC(=O)N1CCN(S(=O)(=O)c2ccc(Cl)cc2)CC1)c1ccccc1` (stereo not given) was 101%.
The value for `COC(=O)C1=C(C)NC(=O)/C1=C/c1ccc(CNS(=O)(=O)c2ccc(C)cc2)o1` was 91%; that for `O=C(CN1CCCCC1)N1c2ccccc2Sc2ccc(C(F)(F)F)cc21` was 22.7% (active); that for `O=C(Cc1c[nH]c2ccccc12)OCCOC(=O)Cc1c[nH]c2ccccc12` was 101%.
With `CCOC(=O)C1Sc2[nH]c(=O)sc2C(c2ccc(Cl)cc2)C1C(=O)OCC` (stereo not given), the response (percent of control binding) is 7.38% (active).
As to `S=c1[nH]nc(CSCc2ccc(Cl)cc2Cl)n1-c1ccccc1`, the response (percent of control binding) is 92.7%.
For the compound `Cc1ccc(OCC(O)CN2CCN(CC(O)COc3ccc(C)cc3Cl)CC2)c(Cl)c1` (stereo not given), the response (percent of control binding) is 165% [activator] (active).
Consider `CCC(=O)Nc1nc(OC)cc(OC)n1`, for which the response (percent of control binding) is 100%.
Turning to `O=C(C1CC1)N1N=C2CCCCC2C1(O)C(F)(F)F` (stereo not given), the response (percent of control binding) is 100%.
The value for `Oc1ccc2ccccc2c1N=Nc1nccs1` was 99.8%; that for `O=C(CCCl)Nc1ccc(S(=O)(=O)NCc2ccco2)cc1` was 98.5%.
As for `COc1ccc(NC(=S)N2CCc3cc(OC)c(OC)cc3C2)cc1`, the response (percent of control binding) was 103%.
The value for `CCCC(=O)n1nc(-c2ccccc2)nc1N` was 20.9% (active).
The value for `CC(=O)c1c(C)[nH]c(C(=O)OCC(=O)Nc2sc3c(c2C#N)CCCC3)c1C` was 101%.
The value for `O=C(NCCCN1CCOCC1)c1ccccc1NS(=O)(=O)c1ccc(Br)cc1` was 99.3%; that for `O=[N+]([O-])C(=c1ccc2c(c1)N1C3=C(CCCC3)CC3CCCCC31N=2)[N+](=O)[O-]` (stereo not given) was 43.8% (active); that for `CCc1ccc(C(=O)OCC(=O)Nc2cccc(S(=O)(=O)NC3=NCCCCC3)c2)cc1` was 104%.
Turning to `Cc1nc(Nc2ccc(S(=O)(=O)N3CCCC3)cc2)c2nnn(Cc3ccccc3)c2n1`, the response (percent of control binding) was 101%.
The value for `COc1cc(C(=O)NCc2ccc(-n3cccc3)cc2)cc(OC)c1OC` was 103%; that for `N=C1C(=O)OCC1c1ccccc1NC(=O)CN1CCCCC1` (stereo not given) was 100%.
The value for `COc1cc(/C=C/C(=O)N2c3ccccc3Sc3ccc(C(F)(F)F)cc32)cc(OC)c1OC` was 101%; that for `Cc1nc(N2CCOCC2)nc2c1CCCC2` was 99.2%; that for `COc1ccc(C(=O)NNc2cc(C)nc(NNC(=O)c3ccc(OC)cc3)n2)cc1` was 54% (active).
In the case of `Nc1ccc(C(=O)OCC(=O)NC2CCS(=O)(=O)C2)cc1[N+](=O)[O-]` (stereo not given), the response (percent of control binding) is 6.98% (active).
As to `CC(C)(C)NC(=O)NC(=O)COC(=O)Cc1c(F)cccc1Cl`, the response (percent of control binding) was 99.5%.
The value for `Cn1nc(-c2ccccc2)c(CO)c1Sc1ccccc1` was 95.1%.
For `Cc1noc(C)c1S(=O)(=O)N(C)Cc1ccccc1`, the response (percent of control binding) is 98%.
The value for `CC(C)(O)C#Cc1ccc(C(=O)N2CCC(C(N)=O)(N3CCCCC3)CC2)cc1` was 100%.
